How the values were obtained:
Assay in all cases: thermal shift delta Tm vs DMSO control; higher = stronger stabilization (binding)
Details in all cases: 12.5 µM; protein concentration 2 µM
LOC_OS02G45750-cb003 = test system: LOC_OS02G45750-cb003
Method in brief: (§1)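 Rice kinase domain constructs were expressed in E. coli, purified, and tested by differential scanning fluorimetry with compound added in DMSO. Each well of a 96-well plate held 19.5 μl of 2 μM kinase in 100 mM potassium phosphate pH 7.5, 150 mM NaCl, 10% glycerol and 5 × SYPRO Orange, and fluorescence was read from 25°C to 95°C at 0.05°C/s. The melting temperature shift is the mean of triplicates, taken against protein with DMSO alone after Boltzmann fitting.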

LOC_OS02G54510-cb004 = test system: LOC_OS02G54510-cb004
Method in brief: as §1

LOC_OS03G04050-cb001 = test system: LOC_OS03G04050-cb001
Method in brief: as §1

LOC_OS03G12390-cb001 = test system: LOC_OS03G12390-cb001
Method in brief: as §1

LOC_OS03G27990-cb004 = test system: LOC_OS03G27990-cb004
Method in brief: as §1

LOC_OS03G50450-cb001 = test system: LOC_OS03G50450-cb001
Method in brief: as §1

LOC_OS03G50810-cb003 = test system: LOC_OS03G50810-cb003
Method in brief: as §1

LOC_OS04G35114-cb001 = test system: LOC_OS04G35114-cb001
Method in brief: as §1

LOC_OS04G38480-cb003 = test system: T1, LOC_OS04G38480-cb003
T1 sequence (whole entry): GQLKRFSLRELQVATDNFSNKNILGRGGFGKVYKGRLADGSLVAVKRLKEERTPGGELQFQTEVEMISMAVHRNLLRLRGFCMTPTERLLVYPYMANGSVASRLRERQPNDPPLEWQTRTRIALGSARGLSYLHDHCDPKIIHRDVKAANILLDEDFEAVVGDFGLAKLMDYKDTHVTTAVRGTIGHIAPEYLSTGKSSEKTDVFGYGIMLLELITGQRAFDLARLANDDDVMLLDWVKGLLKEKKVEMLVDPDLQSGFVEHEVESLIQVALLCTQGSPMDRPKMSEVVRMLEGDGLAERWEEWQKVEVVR
Method in brief: as §1

LOC_OS04G41100-cb001 = test system: T2, LOC_OS04G41100-cb001
T2 sequence (whole entry): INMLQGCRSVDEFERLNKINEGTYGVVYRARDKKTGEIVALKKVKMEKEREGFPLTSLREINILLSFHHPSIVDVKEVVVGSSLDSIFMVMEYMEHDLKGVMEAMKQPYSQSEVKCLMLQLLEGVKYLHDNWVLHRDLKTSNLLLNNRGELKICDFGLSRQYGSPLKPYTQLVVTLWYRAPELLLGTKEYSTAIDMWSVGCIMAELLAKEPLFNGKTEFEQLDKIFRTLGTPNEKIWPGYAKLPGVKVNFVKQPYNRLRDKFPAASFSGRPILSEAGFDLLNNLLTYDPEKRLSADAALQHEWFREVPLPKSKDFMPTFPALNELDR
Method in brief: as §1

LOC_OS04G57630-cb004 = test system: LOC_OS04G57630-cb004
Method in brief: as §1

LOC_OS05G07850-cb002 = test system: LOC_OS05G07850-cb002
Method in brief: as §1

LOC_OS05G16824-cb004 = test system: LOC_OS05G16824-cb004
Method in brief: as §1

LOC_OS05G28520-cb001 = test system: LOC_OS05G28520-cb001
Method in brief: as §1

LOC_OS05G30820-cb001 = test system: LOC_OS05G30820-cb001
Method in brief: as §1

LOC_OS05G43570-cb004 = test system: LOC_OS05G43570-cb004
Method in brief: as §1

LOC_OS06G16330-cb003 = test system: LOC_OS06G16330-cb003
Method in brief: as §1

LOC_OS06G22820-cb001 = test system: T3, LOC_OS06G22820-cb001
T3 sequence (whole entry): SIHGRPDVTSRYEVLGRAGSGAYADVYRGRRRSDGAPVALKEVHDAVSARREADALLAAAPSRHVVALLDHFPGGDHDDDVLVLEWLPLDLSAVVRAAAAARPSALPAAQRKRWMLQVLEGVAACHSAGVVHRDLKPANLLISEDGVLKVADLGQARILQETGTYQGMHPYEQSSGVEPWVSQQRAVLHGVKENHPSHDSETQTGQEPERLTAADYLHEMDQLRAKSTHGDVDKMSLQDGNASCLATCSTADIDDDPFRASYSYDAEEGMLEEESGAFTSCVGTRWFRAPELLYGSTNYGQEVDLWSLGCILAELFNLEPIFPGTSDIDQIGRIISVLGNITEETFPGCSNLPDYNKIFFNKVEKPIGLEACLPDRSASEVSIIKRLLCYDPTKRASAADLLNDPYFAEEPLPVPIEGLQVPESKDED
Method in brief: as §1

LOC_OS07G06570-cb004 = test system: LOC_OS07G06570-cb004
Method in brief: as §1

LOC_OS07G07230-cb001 = test system: LOC_OS07G07230-cb001
Method in brief: as §1

Chain of LOC_OS06G16330-cb003 (as listed by the source): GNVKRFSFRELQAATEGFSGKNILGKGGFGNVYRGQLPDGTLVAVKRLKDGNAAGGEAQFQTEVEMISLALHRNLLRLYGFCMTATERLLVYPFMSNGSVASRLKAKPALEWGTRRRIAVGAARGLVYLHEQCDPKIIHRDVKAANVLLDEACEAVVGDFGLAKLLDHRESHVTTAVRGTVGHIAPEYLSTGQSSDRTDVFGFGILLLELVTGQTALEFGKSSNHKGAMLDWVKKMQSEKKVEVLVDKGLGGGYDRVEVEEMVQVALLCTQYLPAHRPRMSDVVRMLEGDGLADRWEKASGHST

Compound	thermal shift delta Tm (LOC_OS02G45750-cb003) [°C]	thermal shift delta Tm (LOC_OS02G54510-cb004) [°C]	thermal shift delta Tm (LOC_OS03G04050-cb001) [°C]	thermal shift delta Tm (LOC_OS03G12390-cb001) [°C]	thermal shift delta Tm (LOC_OS03G27990-cb004) [°C]	thermal shift delta Tm (LOC_OS03G50450-cb001) [°C]	thermal shift delta Tm (LOC_OS03G50810-cb003) [°C]	thermal shift delta Tm (LOC_OS04G35114-cb001) [°C]	thermal shift delta Tm (LOC_OS04G38480-cb003) [°C]	thermal shift delta Tm (LOC_OS04G41100-cb001) [°C]	thermal shift delta Tm (LOC_OS04G57630-cb004) [°C]	thermal shift delta Tm (LOC_OS05G07850-cb002) [°C]	thermal shift delta Tm (LOC_OS05G16824-cb004) [°C]	thermal shift delta Tm (LOC_OS05G28520-cb001) [°C]	thermal shift delta Tm (LOC_OS05G30820-cb001) [°C]	thermal shift delta Tm (LOC_OS05G43570-cb004) [°C]	thermal shift delta Tm (LOC_OS06G16330-cb003) [°C]	thermal shift delta Tm (LOC_OS06G22820-cb001) [°C]	thermal shift delta Tm (LOC_OS07G06570-cb004) [°C]	thermal shift delta Tm (LOC_OS07G07230-cb001) [°C]
O=C(Nc1nc2cccc(-c3ccc(CN4CCS(=O)(=O)CC4)cc3)n2n1)C1CC1 [Filgotinib (GLPG0634)]	1.04	0.58	0.6	0.31	0.64	1.73	0.86	1.37	1.66	0.6	0	4.98	1.83	0.76	0.46	0.12	5.12	0.31	0.9	0.58
NC(=O)c1cnc(N[C@@H]2CCCC[C@@H]2N)nc1Nc1cccc(-n2nccn2)c1	2.02	2.55	0.07	1.42	1.98	3.61	0.99	1.31	0.85	0.63	0.91	6.88	6.77	-0.14	2.09	0.39	5.31	0.77	1.27	0.71
Nc1nccc(Oc2ccc(NC(=O)c3c[nH]cc(-c4ccc(F)cc4)c3=O)cc2F)c1Cl	1.54	0.77	0.58	0.55	0.24	0.31	1.15	0.58	2.79	3.39	1.51	14.9	-0.78	0.3	0.92	1.01	6.76	0.86	0.57	0.36
Cc1ccc(Nc2nccc(N(C)c3ccc4c(C)n(C)nc4c3)n2)cc1S(N)(=O)=O [Pazopanib]	3.24	0.61	0.35	0.19	0.23	0.21	0.98	4.53	1.63	3.44	1.64	7.82	3.43	0.62	0.59	-0.2	4.07	0.36	1.66	0.5
CO[C@H]1C[C@@H]2CC[C@@H](C)[C@@](O)(O2)C(=O)C(=O)N2CCCC[C@H]2C(=O)O[C@H]([C@H](C)C[C@@H]2CC[C@@H](OCCO)[C@H](OC)C2)CC(=O)[C@H](C)/C=C(\C)[C@@H](O)[C@@H](OC)C(=O)[C@H](C)C[C@H](C)/C=C/C=C/C=C/1C [Everolimus (RAD001)]	0.22	-0.05	0.59	0.14	-0.04	-0.1	0.05	-0.39	0.94	0.65	-0.03	-0.04	1.13	0.62	0.41	0.57	0.13	1.04	0.88	-1.46
CCCS(=O)(=O)Nc1ccc(F)c(C(=O)c2c[nH]c3ncc(Cl)cc23)c1F	1.97	1.14	0.77	0.99	0.46	0.97	0.43	1.85	0.12	0.83	0.51	5.57	2.36	1.71	0.75	0.29	1.64	0.42	0.7	-0.02
C[C@@H](Oc1ccc2[nH]nc(/C=C/c3cnn(CCO)c3)c2c1)c1c(Cl)cncc1Cl	13.1	7.93	0.05	10.5	9.48	6.65	6.58	12.3	5.56	1.48	8.94	16	12.1	1.22	6.07	0.92	15.1	-0.35	0.87	0.66
CC1=C(C(=O)Nc2ccc3[nH]ncc3c2)C(c2ccc(F)cc2)NC(=O)N1 (stereo not given)	0.98	0.18	0.57	0.72	0.46	0.58	0.64	0.48	1.84	0.33	0.17	1.88	-1.25	0.01	0	1.03	1.01	0.88	1.97	0.55
CCc1cncnc1N1CCN(Cc2nc3ccc(C(F)(F)F)cc3[nH]2)CC1	0.59	0.3	0.39	-0.06	0.33	0.04	0.36	0.25	0.52	0.52	-0.2	-0.11	-2.67	-0.08	0.66	0.46	0.02	0.76	0.84	-0.27
O=S(=O)(NCCNC/C=C/c1ccc(Br)cc1)c1cccc2cnccc12	0.56	0.32	0.25	0.22	0.02	0.46	0.01	0.54	0.79	0.63	-0.1	2.68	-0.59	-0.13	0.53	0.62	0.87	0.31	1.14	0.17
CCn1c(-c2nonc2N)nc2cnc(Oc3cccc(NC(=O)c4ccc(OCCN5CCOCC5)cc4)c3)cc21	-0.36	0.27	0.38	0.99	0.4	-0.03	0.42	0.1	2.03	0.94	0.7	1.97	-1.49	1.05	0.73	0.77	-0.54	0.79	0.87	0.15
COc1cc(Nc2c(C#N)cnc3cc(OCCCN4CCN(C)CC4)c(OC)cc23)c(Cl)cc1Cl [Bosutinib (SKI-606)]	0.12	0.16	0.26	0.07	0.12	-0.11	-0.09	0.86	1.14	0.53	-0.3	0.13	-0.71	0.48	0.5	0.48	-0.26	0.74	0.61	0.26
COc1ccc(CC(=O)Nc2nc3c(s2)CCc2ccccc2-3)cc1OC	1.49	-0.24	0.51	0.4	0.36	0.29	0.43	0.71	1.33	0.15	0.43	1.41	2.09	0.12	0.13	0.04	-0.23	0.35	1.1	0.06
